Measurements as given in PubChem BioAssay AID1814 (Broad Institute, 2009).
Among all 300,000 compounds or so, about 22,000 (7.3%) were called active. Inconclusive results (about 2%) are left out. Rule as the data show it: active = activity score below about -60%; inconclusive = mostly about -28% to -61%; inactive = positive scores. Shown is part of a subset that was picked to be rich in actives.

assay: Activators working through SNCA 5'UTR binding (MLPCN) (AID 1814); conditions: alpha-synuclein 5'UTR reporter, activators screen; hits give low values; tested at 7.5 µM

| SMILES | activity score |
| --- | --- |
| Clc1cccc(-c2nc3nc4ccccc4nc3n2Cc2ccco2)c1 | -77.2% (active) |
| Cc1cccc(N=Nc2c(O)[nH]c3ccc(F)cc23)c1 | -147% (active) |
| O=C(Nc1cc(C(F)(F)F)ccc1Cl)c1cc(C2CC2)on1 | -77.3% (active) |
| CS(=O)(=O)N1CCc2cc(C(=O)Nc3ccccc3)ccc21 | -104% (active) |
| O=C(Nc1nc2ccc([N+](=O)[O-])cc2s1)c1ccncc1 | -104% (active) |
| CC(=O)c1cccc(NC(=O)C2COc3ccccc3O2)c1 (stereo not given) | -134% (active) |
| COc1ccccc1CSc1nc2ccccc2[nH]1 | -156% (active) |
| C=C(C)CSc1nnc(-c2ccc(C)cc2)n1N | -99.6% (active) |
| CC(C)CNC(=O)c1cc(-c2ccc(Br)cc2)on1 | -187% (active) |
| S=C(c1ccc(-c2ccccc2)o1)N1CCCCC1 | -113% (active) |
| O=C(Nc1ccccc1)c1cc2ccccc2[nH]1 | -180% (active) |
| COC(=O)c1ccc(CSc2nncn2C)cc1 | -112% (active) |
| COc1ccc(C(=O)/C=C/c2cccnc2)c(OC)c1 | -81.3% (active) |
| CCC(=C/c1sc2ccc3ccccc3c2[n+]1C)/C=C1\Sc2ccc3ccccc3c2N1C | -122% (active) |
| O=C(NCCc1ccc(F)cc1)c1n[nH]c2ccccc12 | -150% (active) |
| Cc1cccc(NC(=O)c2ccc([N+](=O)[O-])o2)c1 | -159% (active) |
| O=[N+]([O-])c1ccc(N/N=C/c2ccccc2)cc1 | -210% (active) |
| COc1ccc(C2=NOC(C(=O)NCc3ccco3)C2)cc1OC (stereo not given) | 51.4% (inactive) |
| Cc1oc2c(c1C(=O)N1CCOCC1)C(=O)c1ccccc1C2=O | 101% (inactive) |
| Oc1c(Cl)cc(Cl)c(Cl)c1Cc1c(O)c(Cl)cc(Cl)c1Cl | 77.3% (inactive) |
| COc1ccc(-c2nc3cc([N+](=O)[O-])ccc3o2)cc1OC | -65.4% (active) |
| CN1CCN(NC(=O)Nc2ccc(Br)cc2)CC1 | -64.9% (active) |
| O=C(Cn1cc(C(=O)c2cccs2)c2ccccc21)NCc1cccs1 | -69.5% (active) |
| C=CCSc1nnc(NC(=O)c2ccc(NC(C)=O)cc2)s1 | -64.4% (active) |
| Cc1ccc(NN=C2C(=O)OC(C)(C)OC2=O)c(C)c1 | -140% (active) |
| CCN(CC)C(=O)CSc1nc2ccccc2o1 | -63.8% (active) |
| COc1ccc(NC(=O)c2ccc(OC)cc2)cc1 | -63% (active) |

| SMILES | activity score |
| --- | --- |
| O=C(Nc1nc(-c2ccc3c(c2)OCO3)cs1)c1ccncc1 | -99.5% (active) |
| O=c1c2ccccc2ncn1/N=C/c1ccccc1 | -192% (active) |
| Cc1ccnc(Nc2nc3ccccc3s2)n1 | -81.3% (active) |
| O=C(c1noc2c1CCCC2)N1CCc2ccccc2C1 | -165% (active) |
| CC(=O)c1ccc(NC(=S)NC(=O)CC(C)C)cc1 | -98.8% (active) |
| Cc1cccc(NC(=O)COc2ccccc2C)n1 | -109% (active) |
| CC(=O)Oc1ccc(C(=O)Nc2nccs2)cc1 | -98% (active) |
| CN(C)c1ccc(/C=C/C(=O)c2ccc(O)cc2)cc1[N+](=O)[O-] | -203% (active) |
| C/C(=N\NC(=O)OC(C)(C)C)c1ccc[nH]1 | -122% (active) |
| Cc1ccc(-c2nc(COC(=O)c3c(C)noc3C)cs2)cc1 | -170% (active) |
| Cc1cccc(-n2ncc3c(N4CCc5ccccc54)ncnc32)c1 | -164% (active) |
| Cc1ccc(NC(=O)c2cc(-c3ccccc3O)n[nH]2)cc1C | -129% (active) |
| O=C(Nc1ccccc1)Nc1ccc(C(F)(F)F)cn1 | -120% (active) |
| CCOc1ccc(C(O)Cc2nc3ccccc3n2C)cc1 (stereo not given) | -67.7% (active) |
| Cc1cc(SCC(=O)NCCN2C(=O)CSC2=O)nc2ccccc12 | -74.6% (active) |
| CC(=O)Nc1ccc(NC(=O)COc2ccc(S(=O)(=O)NC(C)c3ccccc3)cc2)cc1 (stereo not given) | -147% (active) |
| COc1ccc2c3c1O[C@H]1C[C@@H](O)C=C[C@@]31CCN(C)C2 | 62% (inactive) |
| O=C(CSc1nnc2ccccn12)c1ccccc1 | -81.7% (active) |
| Oc1ccc2ccccc2c1N=Nc1nccs1 | 87.4% (inactive) |
| Cc1ccccc1OCC(=O)Nc1ccc2c(c1)ncn2C | -256% (active) |
| O=C(Nc1cccc(-c2nnc(-c3ccccc3)o2)c1)C1CCCO1 (stereo not given) | -126% (active) |
| Cc1ccc(S(=O)(=O)NC(=O)Nc2nc(-c3ccc(F)c(F)c3)cs2)cc1 | -61.5% (active) |
| C/C(=C\C(=O)c1cccnc1)Nc1ccc(C)c(C)c1 | -88.7% (active) |
| CCc1ccccc1NC(=O)c1cc(-c2ccc3c(c2)OCO3)on1 | -145% (active) |
| Cn1c(CCN2CCCCCC2)nc2cc(NC(=O)Nc3ccccc3)ccc21 | -91.9% (active) |
| CC1CCC(NC(=O)c2ccc(N3CCCC3=O)cc2)CC1 (stereo not given) | -64.3% (active) |
| Cc1cccc(NC(=S)Nc2ccc(Br)cc2)c1 | -106% (active) |

| SMILES | activity score |
| --- | --- |
| CCOC(=O)c1cn[nH]c1NC(=S)Nc1ccccc1 | -131% (active) |
| COc1cc(/C=C2/C(=O)ON=C2C)ccc1OCc1ccccc1F | -183% (active) |
| O=C(N/N=C/c1ccc(Cl)c(Cl)c1)c1ccc2nc[nH]c2c1 | -191% (active) |
| CCCCCCCCn1c2c(c(=N)c3c1CCC3)CCCC2 | 101% (inactive) |
| O=C(CN1C(=O)c2ccccc2S1(=O)=O)N1CCc2ccccc21 | 93.5% (inactive) |
| Cc1c(N=Nc2ccc(N(C)C)cc2)c(=O)n(-c2ccccc2)n1C | -101% (active) |
| Cc1cccc(NC(=O)Nc2ccc3c(c2)OCO3)n1 | -251% (active) |
| CCS(=O)(=O)c1cc([N+](=O)[O-])c(Sc2ccccc2N)s1 | -91.3% (active) |
| C=CCNC(=O)/C=C/c1ccc(C(C)C)cc1 | -129% (active) |
| Cc1cc(NC(=O)c2ccccc2C)no1 | -104% (active) |
| Cn1nnnc1SCC(=O)Nc1nc2ccccc2s1 | -151% (active) |
| COc1cc(OC)c(C(=O)Nc2ccc(N(C)C)cc2)cc1OC | -129% (active) |
| COc1cccc(NC(=O)C(=O)c2cn(CC(=O)N3CCOCC3)c3ccccc23)c1 | -77.7% (active) |
| Cc1cccc2nc(CNc3ccc(F)cc3)cn12 | -64.9% (active) |
| COc1ccccc1N1CCN(/N=C\C(Br)=C\c2ccccc2)CC1 | -74.9% (active) |
| CSCc1ccc(C(=O)Nc2cc(C)cc(C)c2)cc1 | -126% (active) |
| COc1cccc(/C(C)=N/Nc2ncc(Cl)cc2Cl)c1 | -119% (active) |
| CCOc1ccc2[nH]c3nc(SCC(=O)NC4CCCC4)nnc3c2c1 | -73.1% (active) |
| COc1ccc(N=C(C)c2sc3ccccc3c2O)cc1 | -125% (active) |
| COC(=O)c1cn(CC(=O)NCc2cccs2)c2ccccc12 | -111% (active) |
| CCOc1ccc(OCc2cccc(C(=O)N(CC)CC)c2)cc1 | 50.8% (inactive) |
| CC12CCC(C(=O)N(NC(=O)c3ccccc3O)C1=O)C2(C)C (stereo not given) | 67.6% (inactive) |
| COc1cc(SC)ccc1C(=O)NCCOc1ccccc1Cl | -151% (active) |
| O=C(OCC(=O)c1cccs1)C1=COCCO1 | -103% (active) |
| O=C(NCCNc1ccccc1[N+](=O)[O-])c1ccccc1F | -168% (active) |
| Cc1cc(N/C=C\C(=O)c2ccc(Cl)c(Cl)c2)no1 | -231% (active) |
| Cc1ccsc1/C=C1\SC(N2CCOCC2)=NC1=O | -73% (active) |

| SMILES | activity score |
| --- | --- |
| Cc1cc(C(=O)COC(=O)CNC(=O)c2ccc(F)cc2)c(C)n1Cc1ccco1 | -113% (active) |
| COc1ccc(C2=NOC(COC(=O)c3ccc4ccccc4n3)C2)cc1 (stereo not given) | -68.4% (active) |
| CCc1ccc2nc3sc(C(=O)Nc4nnc(CC)s4)c(N)c3cc2c1 | -71.1% (active) |
| COc1cccc(NC(C)=[N+](C)CCNS(=O)(=O)c2ccc(Cl)cc2)c1 | -156% (active) |
| COc1ccc(NC(=O)C2COc3ccccc3O2)cc1 (stereo not given) | -133% (active) |
| CN(C)CCCN(C(=O)c1ccc(S(=O)(=O)N2CCCc3ccccc32)cc1)c1nc2ccc(F)cc2s1 | 74.2% (inactive) |
| Cc1ccn(-c2cccc(-n3ccc(C)n3)n2)n1 | -93% (active) |
| COc1c(C)c2c(c(O)c1C/C=C(\C)CCC(=O)O)C(=O)OC2 | 76.6% (inactive) |
| NC(=S)N/N=C/c1coc2cc(Cl)ccc2c1=O | -88.7% (active) |
| COc1ccc2nc(Nc3nc4cc5c(cc4s3)OCCO5)sc2c1 | -103% (active) |
| c1ccc(-c2ccc(OCCN3CCOCC3)cc2)cc1 | -93.6% (active) |
| O=C(Nc1ccc(Oc2ccccc2)cc1)c1ccco1 | -119% (active) |
| O=C(NNC(=O)c1cc2c(s1)CCCC2)c1ccccc1 | -80.5% (active) |
| Cc1cc(-c2n[nH]c(=S)n2/N=C/C(Br)=C/c2ccccc2)n[nH]1 | -235% (active) |
| O=C1Oc2ccccc2C(=O)/C1=C/c1ccccc1O | -96.6% (active) |
| CSc1nc2ccc(NC(=O)c3c(F)cccc3F)cc2s1 | -166% (active) |
| COc1ccc(N2C(=O)c3ccccc3NC2c2ccc(OC)c(CN3CCOCC3)c2)cc1 (stereo not given) | -72.6% (active) |
| COc1cc(SC)ccc1C(=O)Nc1nc(C)cs1 | 96.2% (inactive) |
| O=C(/C=C/c1ccc(Cl)cc1)Nc1ccc(Br)cn1 | -62.5% (active) |
| O=c1oc2ccccc2cc1-c1csc(Nc2ccc(O)cc2)n1 | -171% (active) |
| CC(=O)Nc1ccc(NC(=O)COc2ccccc2C(=O)Nc2cccc(Cl)c2Cl)cc1 | 41.1% (inactive) |
| CCOc1ccc2nc(N(CCCN(C)C)C(=O)c3ccc(C(=O)c4ccccc4)cc3)sc2c1 | 90.2% (inactive) |
| Cc1cc(C(=O)N/N=C/c2ccc(N3CCOCC3)cc2)c(C)o1 | -87.1% (active) |
| O=C(CC1CCCCC1)NCc1ccc(F)cc1 | -72.4% (active) |
